Measured values: the supplement of paper PMC3334620
Over roughly 33,000 sequences, “E-score (-0.5 to 0.5)” has its median near -0.053; the highest 2% begin near 0.37. The sample as a whole holds a higher share of the highest values than the screen did.

Molecular target: Hap1 (UniProt P0CE41)
Experiment: PBM E-score (8-mer binding enrichment) (E-score (-0.5 to 0.5)); higher = stronger / more preferred TF binding
Details: protein concentration: 200 nM; construct: GST-DNA-binding domain
Experimental: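 Universal 'all 10-mer' protein binding microarrays (Agilent AMADID 015681) probed with GST-tagged S. cerevisiae TFs (full-length or DBD) made by in vitro transcription/translation (PURExpress), about 100-200 nM. Bound TF was detected with fluorescent anti-GST. Each ungapped 8-mer (which stands for itself and its reverse complement) is scored by the PBM enrichment score (E-score), a modified Wilcoxon-Mann-Whitney statistic from -0.5 to +0.5, computed with the Universal PBM Analysis Suite. Scale: above 0.35 generally sequence-specific binding.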

UniProt P0CE41, sequence (P0CE41 whole entry): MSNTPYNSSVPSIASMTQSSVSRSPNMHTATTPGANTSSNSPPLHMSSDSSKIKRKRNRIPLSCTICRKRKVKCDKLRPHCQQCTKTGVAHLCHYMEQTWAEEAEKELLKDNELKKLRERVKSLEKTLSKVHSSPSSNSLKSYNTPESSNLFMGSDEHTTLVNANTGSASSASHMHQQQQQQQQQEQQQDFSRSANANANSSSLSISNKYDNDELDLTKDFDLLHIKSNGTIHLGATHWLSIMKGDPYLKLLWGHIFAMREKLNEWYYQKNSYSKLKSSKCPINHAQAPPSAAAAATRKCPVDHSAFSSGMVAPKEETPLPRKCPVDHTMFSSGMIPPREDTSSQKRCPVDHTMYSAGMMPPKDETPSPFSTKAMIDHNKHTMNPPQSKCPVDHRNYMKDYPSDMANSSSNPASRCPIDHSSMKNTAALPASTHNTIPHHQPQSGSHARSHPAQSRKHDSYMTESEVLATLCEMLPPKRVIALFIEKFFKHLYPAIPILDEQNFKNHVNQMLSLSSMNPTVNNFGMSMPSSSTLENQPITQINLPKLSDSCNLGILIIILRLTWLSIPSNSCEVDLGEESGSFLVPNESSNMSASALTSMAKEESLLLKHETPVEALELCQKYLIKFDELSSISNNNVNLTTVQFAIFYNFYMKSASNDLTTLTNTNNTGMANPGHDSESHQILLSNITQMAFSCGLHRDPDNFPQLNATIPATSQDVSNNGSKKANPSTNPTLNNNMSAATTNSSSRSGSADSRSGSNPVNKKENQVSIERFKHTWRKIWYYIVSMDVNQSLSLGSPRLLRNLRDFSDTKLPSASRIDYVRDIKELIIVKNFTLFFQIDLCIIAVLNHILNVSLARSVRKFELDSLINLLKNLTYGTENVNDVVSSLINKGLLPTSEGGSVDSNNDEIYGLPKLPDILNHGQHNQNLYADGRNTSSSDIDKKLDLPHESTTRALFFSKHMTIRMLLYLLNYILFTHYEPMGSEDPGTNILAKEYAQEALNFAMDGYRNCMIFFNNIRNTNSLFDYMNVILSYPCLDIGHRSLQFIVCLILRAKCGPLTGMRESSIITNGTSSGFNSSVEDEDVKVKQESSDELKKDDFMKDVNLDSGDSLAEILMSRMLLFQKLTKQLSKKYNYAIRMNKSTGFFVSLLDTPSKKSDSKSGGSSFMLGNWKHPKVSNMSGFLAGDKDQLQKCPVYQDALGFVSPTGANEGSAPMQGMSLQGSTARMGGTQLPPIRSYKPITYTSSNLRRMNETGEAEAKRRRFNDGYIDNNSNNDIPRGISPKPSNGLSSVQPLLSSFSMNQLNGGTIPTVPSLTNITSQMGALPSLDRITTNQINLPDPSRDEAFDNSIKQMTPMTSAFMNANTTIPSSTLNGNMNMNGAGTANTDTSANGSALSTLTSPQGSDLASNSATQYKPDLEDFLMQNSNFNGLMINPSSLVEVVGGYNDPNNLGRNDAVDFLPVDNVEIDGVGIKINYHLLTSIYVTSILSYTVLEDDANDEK

Row | Sequence | PBM E-score
1 | CTTTAACC | -0.0789
2 | AGACCTCT | -0.208
3 | CCCCGGAC | 0.397
4 | CGCGCCGA | 0.317
5 | ACGCCGGA | 0.381
6 | GCTTCGGA | 0.327
7 | CCTCCTCG | -0.147
8 | ATCTGCCG | 0.318
9 | GACGGTAC | 0.142
10 | AAAGTCCA | -0.0824
11 | TGCCGGAA | 0.365
12 | ATCCGTCA | 0.212
13 | AGGCCGAC | 0.32
14 | CCACTGCG | -0.0793
15 | CCGAGCCA | 0.347
16 | ACCCCCGA | 0.371
17 | CCGGAAAG | 0.307
18 | AACCCGAG | 0.317
19 | CCCCGATC | 0.35
20 | CGTTTGAA | -0.061
21 | AGACAAAC | -0.0936
22 | CTCGGAAA | 0.346
23 | ATCTCCGC | 0.455
24 | AACCGGAT | 0.286
25 | ATTTCCCC | 0.181

Row | Sequence | PBM E-score
26 | CCTAAAAA | 0.00566
27 | AGTCCGTA | 0.269
28 | CTTTCGGC | 0.348
29 | AACTGAAT | -0.215
30 | TAATCGGA | 0.317
31 | AGCCCGGG | 0.36
32 | CAGATTAG | -0.167
33 | AACTTTTG | -0.0532
34 | CCGTCCGA | 0.399
35 | CTAACTCA | -0.177
36 | AGAAGGAG | -0.248
37 | AGAGGAAT | -0.205
38 | GACAATGA | -0.102
39 | CCGGGGCC | 0.318
40 | CCGGGCCC | 0.369
41 | CACTCCGG | 0.302
42 | TCGGAAAA | 0.402
43 | GGCGATAC | 0.265
44 | GAGTCGCC | -0.0011
45 | CGGGCTTC | 0.307
46 | AGCTTTGA | -0.0822
47 | CTAGATGC | -0.224
48 | CCGGGCTC | 0.243
49 | ATAGTAGC | 0.0136
50 | AAGTCCAT | -0.00211

Row | Sequence | PBM E-score
51 | AAATACGA | -0.0883
52 | ACGCCGGC | 0.405
53 | GACAGGGC | -0.0413
54 | GTGCCGTA | 0.1
55 | TCCGAGGA | 0.384
56 | AAACGCCG | 0.402
57 | AGCCGGGG | 0.268
58 | CCTTCAAG | -0.253
59 | GTCTTACA | -0.195
60 | AATATCGC | 0.314
61 | GTCATGAC | -0.111
62 | CACTCGGC | 0.374
63 | AACCCCGG | 0.456
64 | ATATCGCC | 0.414
65 | CAGGTATC | 0.0262
66 | ACTTCGGC | 0.377
67 | ACGGAACG | 0.195
68 | CCGGTCCG | 0.42
69 | ACTGTGCG | -0.13
70 | AAAGTCCT | 0.157
71 | ACCCCGGG | 0.357
72 | GCCGGCAC | 0.327
73 | CTCCGATC | 0.311
74 | GGCCCGTA | 0.281
75 | ACAGGTTC | -0.216

Row | Sequence | PBM E-score
76 | ACGATCGG | 0.258
77 | CACCACGC | -0.201
78 | ATCCGAAG | 0.326
79 | AAGCCGGC | 0.399
80 | TATTTGGA | -0.215
81 | AAGCCGGA | 0.413
82 | CCAGGTTC | -0.153
83 | AAGGGTCG | 0.0795
84 | CATTTGCC | -0.0698
85 | TGTCCAAA | -0.133
86 | AGCGGAGA | 0.276
87 | CTCCAAAC | -0.124
88 | AATCTCGT | 0.0299
89 | GCGCCCGA | 0.353
90 | AAACTCCG | 0.456
91 | CCTCAAGG | -0.168
92 | ATATCGTG | -0.0299
93 | GATCCGAA | 0.379
94 | ACCTTGCC | -0.132
95 | ATAACTCG | 0.205
96 | GTAACGGA | 0.401
97 | GAGAATGA | -0.137
98 | ATACCGTC | 0.0985
99 | ACTCGGAA | 0.344
100 | AGGCGATA | 0.119

Row | Sequence | PBM E-score
101 | CGGGATTC | 0.292
102 | ATTATCGG | 0.432
103 | ATTCTGGC | -0.0263
104 | CCGGCTAA | 0.331
105 | GGTGATAA | 0.378
106 | GCCCGGAA | 0.402
107 | ACCCCGAT | 0.416
108 | CACAGCTG | -0.194
109 | AGCTCGAC | -0.227
110 | CTCTCCGC | 0.0772
111 | CGTCGGAG | 0.313
112 | AGAGGAGA | -0.242
113 | ATCTGCGC | 0.00257
114 | AGCGGACC | 0.257
115 | CCCCGCAA | 0.258
116 | TCCGGTCA | 0.385
117 | GGTACCAA | 0.0294
118 | GCCCGGCA | 0.25
119 | CTGGTCAC | -0.325
120 | GATCGGAA | 0.325
121 | ACCGACAG | 0.289
122 | CCCCTTAC | -0.132
123 | CGTGTACC | 0.11
124 | GCCGGGAA | 0.326
125 | AATCTCCC | 0.00843

Row | Sequence | PBM E-score
126 | CGGACCAC | 0.279
127 | AACCCGAT | 0.375
128 | GCTCTAAC | 0.0397
129 | AGCGGAGC | 0.223
130 | ATGCGCGA | 0.188
131 | CCTTCGGC | 0.27
132 | ATCCGGTA | 0.357
133 | AATCCGGC | 0.37
134 | CATCCCCG | 0.356
135 | ACCTGCTG | -0.058
136 | ACTATGCA | -0.16
137 | ACGATAAC | 0.0651
138 | ACGGACAT | 0.421
139 | AACTCCAT | 0.139
140 | ACCGATAA | 0.443
141 | GCCCAAGA | -0.22
142 | GGACCCTA | -0.0296
143 | AGGTTGTA | -0.112
144 | TCGACCAA | -0.331
145 | AATCCCTG | -0.18
146 | AAGGCAAA | -0.28
147 | CCCTCCAC | -0.233
148 | CGTCCGAA | 0.394
149 | CGAGGGCA | -0.00305
150 | CCCTCCGG | 0.331

Row | Sequence | PBM E-score
151 | TTCGCGAA | 0.138
152 | GTACGATA | -0.189
153 | CCCGGGCG | 0.383
154 | ACAGACCT | -0.0718
155 | CGTTTGTA | -0.122
156 | CCGAAACG | 0.377
157 | CATATCGA | 0.0363
158 | CAGAAGCC | -0.0458
159 | AAGTGACA | -0.105
160 | AACGGAGT | 0.373
161 | CGCTACGA | 0.111
162 | GGACCGCA | 0.186
163 | CGGTGATC | 0.26
164 | ACACACCC | 0.117
165 | AACCCGAC | 0.32
166 | AAGCCCGG | 0.407
167 | GATAGTGC | -0.0408
168 | AATCGGCA | 0.224
169 | CGGTCCGC | 0.317
170 | ACCCGGAG | 0.423
171 | ATGTCCCC | 0.0493
172 | ATGCCGGA | 0.4
